Results on one compound are retold here after ChEMBL document CHEMBL2218924, “A broad activity screen in support of a chemogenomic map for kinase signalling research and drug discovery” (Biochem J, 2013).

In assay [1] the target is T1, Ephrin type-B receptor 1 (Homo sapiens) (UniProt P54762).
T1 sequence (whole entry): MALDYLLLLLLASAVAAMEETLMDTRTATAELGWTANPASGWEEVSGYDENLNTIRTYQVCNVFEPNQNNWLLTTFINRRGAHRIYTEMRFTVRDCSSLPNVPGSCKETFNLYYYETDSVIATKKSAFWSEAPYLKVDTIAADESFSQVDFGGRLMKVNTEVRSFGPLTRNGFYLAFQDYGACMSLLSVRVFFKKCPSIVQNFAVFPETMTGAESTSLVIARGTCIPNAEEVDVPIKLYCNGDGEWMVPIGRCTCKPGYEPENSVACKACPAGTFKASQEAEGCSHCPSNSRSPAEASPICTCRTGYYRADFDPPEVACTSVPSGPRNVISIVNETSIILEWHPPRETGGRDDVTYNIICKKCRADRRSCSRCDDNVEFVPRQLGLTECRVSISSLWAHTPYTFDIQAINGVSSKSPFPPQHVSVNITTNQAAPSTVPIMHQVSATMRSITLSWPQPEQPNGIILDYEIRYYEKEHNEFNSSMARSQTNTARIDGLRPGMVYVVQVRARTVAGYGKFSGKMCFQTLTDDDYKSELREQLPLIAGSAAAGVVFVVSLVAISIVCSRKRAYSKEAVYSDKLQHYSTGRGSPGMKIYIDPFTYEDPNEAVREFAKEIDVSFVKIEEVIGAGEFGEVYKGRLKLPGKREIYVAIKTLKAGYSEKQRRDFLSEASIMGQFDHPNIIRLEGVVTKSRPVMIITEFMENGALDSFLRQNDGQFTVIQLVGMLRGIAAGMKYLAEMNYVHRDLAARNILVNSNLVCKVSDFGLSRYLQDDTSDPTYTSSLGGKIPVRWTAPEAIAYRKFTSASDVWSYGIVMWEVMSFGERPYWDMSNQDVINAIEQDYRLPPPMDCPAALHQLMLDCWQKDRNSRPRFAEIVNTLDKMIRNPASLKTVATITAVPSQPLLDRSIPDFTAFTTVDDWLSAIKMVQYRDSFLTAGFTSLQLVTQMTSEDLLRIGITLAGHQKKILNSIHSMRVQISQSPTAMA
Particulars: at 10 µM; call rule not given here.

Assay [2] addresses T2, Ephrin type-B receptor 2 (Homo sapiens) (UniProt P29323).
T2 sequence (whole entry): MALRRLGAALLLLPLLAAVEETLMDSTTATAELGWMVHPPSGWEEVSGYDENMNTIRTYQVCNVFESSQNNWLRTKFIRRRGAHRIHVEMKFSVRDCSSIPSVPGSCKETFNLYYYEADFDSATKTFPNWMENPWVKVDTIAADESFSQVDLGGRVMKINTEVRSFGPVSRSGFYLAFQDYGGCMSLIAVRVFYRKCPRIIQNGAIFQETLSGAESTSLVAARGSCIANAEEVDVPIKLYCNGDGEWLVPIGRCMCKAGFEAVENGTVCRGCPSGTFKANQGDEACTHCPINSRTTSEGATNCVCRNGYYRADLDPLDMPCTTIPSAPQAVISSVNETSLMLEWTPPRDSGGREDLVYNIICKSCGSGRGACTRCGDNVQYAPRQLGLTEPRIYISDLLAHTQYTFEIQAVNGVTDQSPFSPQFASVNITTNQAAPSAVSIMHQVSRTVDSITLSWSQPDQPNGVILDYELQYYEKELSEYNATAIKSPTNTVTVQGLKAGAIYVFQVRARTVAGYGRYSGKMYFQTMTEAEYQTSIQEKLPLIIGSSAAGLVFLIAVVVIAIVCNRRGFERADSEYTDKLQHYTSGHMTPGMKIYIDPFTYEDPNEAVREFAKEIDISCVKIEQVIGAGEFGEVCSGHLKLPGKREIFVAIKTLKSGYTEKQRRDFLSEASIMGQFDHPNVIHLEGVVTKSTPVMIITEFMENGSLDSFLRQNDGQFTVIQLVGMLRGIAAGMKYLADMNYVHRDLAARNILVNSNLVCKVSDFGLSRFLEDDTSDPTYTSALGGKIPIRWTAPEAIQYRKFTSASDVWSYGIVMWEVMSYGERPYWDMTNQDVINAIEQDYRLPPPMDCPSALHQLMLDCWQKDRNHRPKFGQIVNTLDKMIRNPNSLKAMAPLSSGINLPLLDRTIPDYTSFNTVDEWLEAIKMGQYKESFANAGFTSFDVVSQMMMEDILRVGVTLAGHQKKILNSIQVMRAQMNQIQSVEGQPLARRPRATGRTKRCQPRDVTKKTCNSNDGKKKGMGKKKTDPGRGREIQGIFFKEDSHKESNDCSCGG
To be noted: at 1 µM.

The target in assay [3] is T2, Ephrin type-B receptor 2 (Homo sapiens). Particulars: at 10 µM.
The target of assay [4] is T3, Ephrin type-B receptor 3 (Homo sapiens) (UniProt P54753).
T3 sequence (whole entry): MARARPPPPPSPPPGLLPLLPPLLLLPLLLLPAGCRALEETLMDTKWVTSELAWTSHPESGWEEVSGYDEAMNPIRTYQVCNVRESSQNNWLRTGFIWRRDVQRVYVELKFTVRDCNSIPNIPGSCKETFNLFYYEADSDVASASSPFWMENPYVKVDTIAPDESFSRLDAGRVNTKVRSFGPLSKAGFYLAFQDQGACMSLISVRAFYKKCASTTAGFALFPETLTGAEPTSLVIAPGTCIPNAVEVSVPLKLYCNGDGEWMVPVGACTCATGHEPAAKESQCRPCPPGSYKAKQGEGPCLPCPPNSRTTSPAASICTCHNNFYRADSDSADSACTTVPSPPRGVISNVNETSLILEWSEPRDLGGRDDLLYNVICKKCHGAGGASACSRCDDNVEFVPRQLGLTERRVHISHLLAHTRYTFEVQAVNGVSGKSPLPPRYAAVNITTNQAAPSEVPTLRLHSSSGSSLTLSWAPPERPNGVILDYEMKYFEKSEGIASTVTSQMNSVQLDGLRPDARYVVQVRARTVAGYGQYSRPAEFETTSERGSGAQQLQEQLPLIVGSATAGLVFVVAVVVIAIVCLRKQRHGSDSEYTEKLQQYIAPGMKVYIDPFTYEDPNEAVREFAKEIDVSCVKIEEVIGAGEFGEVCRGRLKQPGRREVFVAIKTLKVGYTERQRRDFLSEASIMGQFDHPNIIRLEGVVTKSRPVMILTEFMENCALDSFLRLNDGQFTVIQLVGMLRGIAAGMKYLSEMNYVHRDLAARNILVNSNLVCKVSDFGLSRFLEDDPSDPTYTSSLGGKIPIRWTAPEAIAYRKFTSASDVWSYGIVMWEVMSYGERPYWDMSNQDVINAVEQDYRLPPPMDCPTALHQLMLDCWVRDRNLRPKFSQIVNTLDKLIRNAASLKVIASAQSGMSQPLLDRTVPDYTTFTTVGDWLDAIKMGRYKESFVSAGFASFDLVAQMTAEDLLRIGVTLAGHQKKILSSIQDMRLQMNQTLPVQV
Particulars: at 1 µM.

In assay [5] the target is T3, Ephrin type-B receptor 3 (Homo sapiens). Particulars: at 10 µM.
The target of assay [6] is T4, Ephrin type-B receptor 4 (Homo sapiens) (UniProt P54760).
T4 sequence (whole entry): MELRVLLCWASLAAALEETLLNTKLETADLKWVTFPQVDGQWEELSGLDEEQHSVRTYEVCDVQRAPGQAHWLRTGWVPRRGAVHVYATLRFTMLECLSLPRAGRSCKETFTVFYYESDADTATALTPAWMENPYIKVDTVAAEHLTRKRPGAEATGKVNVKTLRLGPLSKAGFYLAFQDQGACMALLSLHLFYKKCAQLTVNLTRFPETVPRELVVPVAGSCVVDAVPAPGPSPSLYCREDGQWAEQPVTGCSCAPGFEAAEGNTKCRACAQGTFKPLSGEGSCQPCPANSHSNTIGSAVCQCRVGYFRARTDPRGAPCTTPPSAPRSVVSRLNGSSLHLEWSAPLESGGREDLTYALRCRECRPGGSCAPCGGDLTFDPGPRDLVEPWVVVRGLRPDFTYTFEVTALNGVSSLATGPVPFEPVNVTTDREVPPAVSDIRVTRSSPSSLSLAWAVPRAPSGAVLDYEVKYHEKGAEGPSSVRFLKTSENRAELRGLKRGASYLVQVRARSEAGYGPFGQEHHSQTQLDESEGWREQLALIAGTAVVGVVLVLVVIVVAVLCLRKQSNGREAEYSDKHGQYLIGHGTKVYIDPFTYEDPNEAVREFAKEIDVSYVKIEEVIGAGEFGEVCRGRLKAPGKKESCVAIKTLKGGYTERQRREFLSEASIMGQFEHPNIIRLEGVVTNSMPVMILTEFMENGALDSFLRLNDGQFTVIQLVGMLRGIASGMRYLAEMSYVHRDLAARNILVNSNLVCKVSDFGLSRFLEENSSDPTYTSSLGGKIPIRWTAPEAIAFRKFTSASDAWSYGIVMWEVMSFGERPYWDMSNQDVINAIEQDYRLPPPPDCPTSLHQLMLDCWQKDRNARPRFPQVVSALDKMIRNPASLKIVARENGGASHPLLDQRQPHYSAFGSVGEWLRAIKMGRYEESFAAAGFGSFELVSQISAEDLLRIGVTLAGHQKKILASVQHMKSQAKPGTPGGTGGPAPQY
To be noted: at 1 µM.

Assay [7] addresses T4, Ephrin type-B receptor 4 (Homo sapiens). Particulars: at 10 µM.
Assay [8] addresses Receptor tyrosine-protein kinase erbB-4 (Homo sapiens) (UniProt Q15303). To be noted: at 1 µM.
Assay [9] has the same target. Particulars: at 10 µM.
Assay [10] concerns the target Focal adhesion kinase 1 (Homo sapiens) (UniProt Q05397). To be noted: at 1 µM.

Receptor tyrosine-protein kinase erbB-4 (Homo sapiens), sequence (Q15303 whole entry): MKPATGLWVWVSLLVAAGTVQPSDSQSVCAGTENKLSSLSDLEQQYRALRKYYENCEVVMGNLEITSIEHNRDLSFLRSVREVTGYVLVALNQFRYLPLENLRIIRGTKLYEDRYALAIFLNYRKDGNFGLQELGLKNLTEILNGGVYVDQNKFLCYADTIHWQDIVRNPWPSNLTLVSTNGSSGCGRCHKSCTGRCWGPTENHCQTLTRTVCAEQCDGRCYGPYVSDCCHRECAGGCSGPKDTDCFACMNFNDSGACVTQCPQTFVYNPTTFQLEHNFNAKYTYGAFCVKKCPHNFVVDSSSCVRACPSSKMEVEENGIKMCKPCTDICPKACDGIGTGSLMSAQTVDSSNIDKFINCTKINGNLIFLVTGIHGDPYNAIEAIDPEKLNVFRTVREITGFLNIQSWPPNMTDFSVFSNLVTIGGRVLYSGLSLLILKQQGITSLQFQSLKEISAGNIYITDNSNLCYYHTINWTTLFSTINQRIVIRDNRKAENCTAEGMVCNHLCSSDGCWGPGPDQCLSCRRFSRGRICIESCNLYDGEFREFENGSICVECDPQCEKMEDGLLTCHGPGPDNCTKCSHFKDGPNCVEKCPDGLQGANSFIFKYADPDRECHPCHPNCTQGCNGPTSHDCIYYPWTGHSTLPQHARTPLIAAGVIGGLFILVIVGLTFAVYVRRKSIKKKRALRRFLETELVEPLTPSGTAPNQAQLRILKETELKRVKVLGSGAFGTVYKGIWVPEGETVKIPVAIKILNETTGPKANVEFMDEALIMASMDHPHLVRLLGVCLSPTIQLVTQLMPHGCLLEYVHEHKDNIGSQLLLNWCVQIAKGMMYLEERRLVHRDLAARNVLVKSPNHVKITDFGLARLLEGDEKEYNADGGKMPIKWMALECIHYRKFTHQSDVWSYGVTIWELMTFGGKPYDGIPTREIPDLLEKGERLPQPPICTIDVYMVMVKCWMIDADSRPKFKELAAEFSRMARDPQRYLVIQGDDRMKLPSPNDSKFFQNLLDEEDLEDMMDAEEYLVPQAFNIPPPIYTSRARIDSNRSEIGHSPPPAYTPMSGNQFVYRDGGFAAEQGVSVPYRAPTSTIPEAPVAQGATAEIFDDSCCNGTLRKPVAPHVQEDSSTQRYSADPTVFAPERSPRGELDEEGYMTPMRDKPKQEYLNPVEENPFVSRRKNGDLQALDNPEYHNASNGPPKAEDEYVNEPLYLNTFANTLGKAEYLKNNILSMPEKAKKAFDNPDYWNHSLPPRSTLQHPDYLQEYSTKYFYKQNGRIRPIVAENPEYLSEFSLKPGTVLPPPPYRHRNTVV
Focal adhesion kinase 1 (Homo sapiens), sequence (Q05397 2-1052 limits assumed): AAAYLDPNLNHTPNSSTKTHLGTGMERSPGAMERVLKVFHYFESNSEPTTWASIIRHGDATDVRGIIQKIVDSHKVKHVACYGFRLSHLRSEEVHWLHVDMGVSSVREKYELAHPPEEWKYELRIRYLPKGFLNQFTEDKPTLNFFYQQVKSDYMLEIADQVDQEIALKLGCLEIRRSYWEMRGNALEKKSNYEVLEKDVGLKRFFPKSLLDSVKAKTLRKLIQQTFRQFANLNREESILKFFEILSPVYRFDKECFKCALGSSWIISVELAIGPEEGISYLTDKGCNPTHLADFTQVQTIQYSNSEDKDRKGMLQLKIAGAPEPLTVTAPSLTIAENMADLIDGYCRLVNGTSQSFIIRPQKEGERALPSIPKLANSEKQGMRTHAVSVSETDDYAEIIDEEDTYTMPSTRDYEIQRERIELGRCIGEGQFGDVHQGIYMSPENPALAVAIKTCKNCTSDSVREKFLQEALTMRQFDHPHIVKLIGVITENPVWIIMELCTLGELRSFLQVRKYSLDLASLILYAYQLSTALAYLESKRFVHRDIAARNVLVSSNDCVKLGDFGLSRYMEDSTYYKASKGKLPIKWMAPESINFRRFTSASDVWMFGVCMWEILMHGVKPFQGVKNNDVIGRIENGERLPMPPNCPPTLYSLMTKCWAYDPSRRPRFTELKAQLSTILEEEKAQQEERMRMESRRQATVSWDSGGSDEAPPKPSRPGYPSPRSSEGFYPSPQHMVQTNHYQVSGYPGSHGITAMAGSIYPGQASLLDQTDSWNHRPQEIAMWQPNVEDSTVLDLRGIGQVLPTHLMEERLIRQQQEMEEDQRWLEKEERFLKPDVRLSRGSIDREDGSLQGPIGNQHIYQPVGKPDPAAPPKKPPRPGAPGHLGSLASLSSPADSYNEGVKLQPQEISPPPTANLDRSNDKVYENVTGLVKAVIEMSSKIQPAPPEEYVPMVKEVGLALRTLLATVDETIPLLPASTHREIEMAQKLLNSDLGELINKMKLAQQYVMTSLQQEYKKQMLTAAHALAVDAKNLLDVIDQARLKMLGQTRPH

With `NC(=O)c1ccc2[nH]c(-c3ccc(Oc4ccc(Cl)cc4)cc3)nc2c1`, the residual activity was 94% in assay [1]; 110% in assay [2]; 128% in [3]; 102% (inactive) in [4]; 94% in assay [5]; 89% in assay [6]. Further, the residual activity in assay [7] was 93%; in assay [8], 106%; in [9], 126%; in assay [10] it was 91%.

The term residual activity denotes the signal under treatment as a percentage of the control signal.
